The target of the test is PRDM9Cst (Mus musculus (CAST/EiJ)). The test can be described thus: competition EMSA; competition against biotin-labeled 75-bp Hlx1 B6 oligo; 10 mM Tris pH 7.5, 50 mM KCl, 1 mM DTT, 50 ng/ul poly(dI/dC), 0.05% NP-40, crude E. coli extract 3 ul in 20 ul; 1 h with unlabeled competitor, then 4 h with biotin-labeled 75-bp Hlx1; temperature not stated; high values mean tight binding. As to conditions: tags: N-terminal His tag (pBAD/HisB); dsDNA, one strand shown. Background: A gel shift assay detects complexes by their altered migration in electrophoresis.
PRDM9Cst (Mus musculus (CAST/EiJ)), sequence (chain, as listed by the source): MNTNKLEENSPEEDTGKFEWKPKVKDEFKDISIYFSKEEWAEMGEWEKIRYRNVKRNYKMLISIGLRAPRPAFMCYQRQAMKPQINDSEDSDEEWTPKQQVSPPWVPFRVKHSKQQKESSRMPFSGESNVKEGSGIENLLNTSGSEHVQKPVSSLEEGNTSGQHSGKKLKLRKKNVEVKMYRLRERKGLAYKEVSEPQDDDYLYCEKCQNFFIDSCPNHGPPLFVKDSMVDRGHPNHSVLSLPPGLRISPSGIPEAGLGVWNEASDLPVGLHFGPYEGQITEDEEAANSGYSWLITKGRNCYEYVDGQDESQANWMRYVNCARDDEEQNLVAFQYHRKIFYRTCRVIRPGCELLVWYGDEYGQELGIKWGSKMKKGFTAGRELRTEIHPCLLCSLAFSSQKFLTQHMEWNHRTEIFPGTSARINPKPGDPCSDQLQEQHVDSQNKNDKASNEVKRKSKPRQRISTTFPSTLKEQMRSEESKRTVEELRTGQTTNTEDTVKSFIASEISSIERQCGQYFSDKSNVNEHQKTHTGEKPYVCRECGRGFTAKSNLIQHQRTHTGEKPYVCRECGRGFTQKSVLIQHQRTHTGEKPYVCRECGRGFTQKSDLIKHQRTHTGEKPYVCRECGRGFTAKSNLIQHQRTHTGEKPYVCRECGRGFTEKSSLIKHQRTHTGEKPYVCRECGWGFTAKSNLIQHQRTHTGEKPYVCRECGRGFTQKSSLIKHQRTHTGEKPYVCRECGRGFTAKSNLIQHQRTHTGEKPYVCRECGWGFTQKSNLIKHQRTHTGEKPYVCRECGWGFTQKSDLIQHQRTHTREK
As to ATAGTGTGCAGACTTGGACCCTGCCCTTTCCTT, the binding signal is 0.12 Bmut (0 = wild type, -1 = scrambled).
As for ATAGTGTGCAGACATGGACCCTGCCCTTTCTTT, the binding signal was -0.7 Bmut (0 = wild type, -1 = scrambled).
Take ATAGTGTGCAGACTTGGACCCTGCGCTTTCTTT: the binding signal was -0.4 Bmut (0 = wild type, -1 = scrambled).
On to ACAGTGTGCAGACTTGGACCCTGCCCTTTCTTT, for which the binding signal was -0.1 Bmut (0 = wild type, -1 = scrambled).
The value for ATAATGTGCAGACTTGGACCCTGCCCTTTCTTT was -0.4 Bmut (0 = wild type, -1 = scrambled); that for ATAGTGTGCAGACTTGGACCCTGCCCTTTCTTT was 0 Bmut (0 = wild type, -1 = scrambled).
With AGAGTGTGCAGACTTGGACCCTGCCCTTTCTTT the figure was -0.8 Bmut (0 = wild type, -1 = scrambled).
In the case of ATAGTGTGCAGACTTGGACCCTGCCCTTTCTAT, the binding signal was 0.15 Bmut (0 = wild type, -1 = scrambled).
With ATAGTATGCAGACTTGGACCCTGCCCTTTCTTT the figure was 0 Bmut (0 = wild type, -1 = scrambled).
Take ATAGTGTGCAGACTTGGATCCTGCCCTTTCTTT: the binding signal was -0.3 Bmut (0 = wild type, -1 = scrambled).
Consider ATAGTGTCCAGACTTGGACCCTGCCCTTTCTTT, for which the binding signal is -0.1 Bmut (0 = wild type, -1 = scrambled).
Turning to ATAGTTTGCAGACTTGGACCCTGCCCTTTCTTT, the binding signal was -0.3 Bmut (0 = wild type, -1 = scrambled).
For ATGGTGTGCAGACTTGGACCCTGCCCTTTCTTT, the binding signal is 0 Bmut (0 = wild type, -1 = scrambled).
The value for ATTGTGTGCAGACTTGGACCCTGCCCTTTCTTT was -0.1 Bmut (0 = wild type, -1 = scrambled); that for ATAGTGTGCAGACTTGGACCCTGCACTTTCTTT was -0.1 Bmut (0 = wild type, -1 = scrambled).
ATAGTGTGCAGACTTGGACCCTCCCCTTTCTTT: the binding signal was -0.1 Bmut (0 = wild type, -1 = scrambled).
The value for AAAGTGTGCAGACTTGGACCCTGCCCTTTCTTT was 0 Bmut (0 = wild type, -1 = scrambled); that for ATAGAGTGCAGACTTGGACCCTGCCCTTTCTTT was 0 Bmut (0 = wild type, -1 = scrambled).
With CTAGTGTGCAGACTTGGACCCTGCCCTTTCTTT the figure was -0.1 Bmut (0 = wild type, -1 = scrambled).
With ATAGTGTGCAGACTTGGACCCTGCCCTTGCTTT the figure was -0 Bmut (0 = wild type, -1 = scrambled); with ATAGTGTGCAGACTTGGACCCTGCCCTTTTTTT, 0.11 Bmut (0 = wild type, -1 = scrambled); with ATAGTGTGCAGACTTGGACCCGGCCCTTTCTTT, -0.5 Bmut (0 = wild type, -1 = scrambled).

The values are drawn from PMC4053984, “DNA binding specificities of the long zinc-finger recombination protein PRDM9”.
